Results filed as inconclusive are left out. Values without a mark were called inactive. Calls follow the shape of the dose curve; as a rule, active = well fitted inhibition curve with a large enough effect; inconclusive = small, poorly fitted or top-dose-only effect; inactive = flat fitted curve, though single readings scatter.
molecular target: Calcium and integrin-binding protein 1 (Homo sapiens) (UniProt Q99828); test: Primary qHTS for Identification of Calcium Integrin Binding Protein 1 (CIB1) Competitor (AID 1508620); settings: CIB1-GST / FITC-alphaIIb peptide fluorescence polarization; series mostly up to 114 µM; activity change, negative = inhibition: at the top concentration; also: top concentration of the series differs between compounds
Sequence (Q99828 whole entry, looked up): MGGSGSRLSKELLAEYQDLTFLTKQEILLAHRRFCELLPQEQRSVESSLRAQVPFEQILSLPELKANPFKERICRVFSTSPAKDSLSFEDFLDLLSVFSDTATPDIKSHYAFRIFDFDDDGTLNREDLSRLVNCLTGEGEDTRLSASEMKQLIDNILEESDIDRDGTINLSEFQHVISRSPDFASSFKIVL
In short: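 Fluorescence polarization competition: GST-tagged CIB1 (1 uM final) preincubated with compound 15 min at room temperature, then FITC-labelled alphaIIb peptide (100 nM final) added. After 15 min at room temperature, polarization read at Ex 480/Em 540.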
% is scaled to controls: 0 for no effect and ±100 for the full control effect.

Row | SMILES | activity change, negative = inhibition
1 | S=C(Nc1cc(Cl)ccn1)N1CCN(c2ccc3ccccc3n2)CC1 | -4.92%
2 | Cc1ccc(C(=O)[C@H]2CC[C@@H](C(=O)Nc3ccc(S(=O)(=O)Nc4nccs4)cc3)C2)cc1C | 3.63%
3 | Cc1c([S+](=O)([O-])N2CCN([S+](=O)([O-])c3c(F)cccc3F)CC2)sc2ccc(Cl)cc12 | 2.6%
4 | O=C(O)c1ccc(-c2ccc3ncnc(NCCc4cnc[nH]4)c3c2)o1 | -11.9%
5 | Cc1cccc(CNc2ncnc3ccc(-c4cccc(Cl)c4)cc23)c1 | -1.97%
6 | CN(C)CC(=O)NC1CCCc2c1cnn2-c1ccc(F)cc1F (stereo not given) | 0.923%
7 | Cc1c(C(=O)OCC2CCCO2)[nH]c2c1C(=O)CCC2 (stereo not given) | -11.3%
8 | Cc1ccccc1C(=O)N1CCc2cc(-n3cc(NC(=O)Cc4ccccc4)cn3)ccc21 | 2.64%
9 | COc1cccc(-c2nnc3n2N=C(c2ccccc2OC)CS3)c1 | -1.11%
10 | CCOC(=O)C1CCN(C(=O)C2(NC(=O)Nc3ccccc3Cl)CCC2)CC1 | -2.76%
11 | O=C(CCc1ccccc1Br)NCCc1nc2ccccc2[nH]1 | 0.113%
12 | NC(=O)C1CCN(c2nc(-c3cc4ccccc4o3)cs2)CC1 | -1.82%
13 | COc1ccc(NC(=O)C2=C(C)NC(Nc3nc4ccccc4o3)=NC2c2ccccc2Br)cc1 (stereo not given) | 0.993%
14 | COc1cccc(CNc2ccc(S(=O)(=O)Nc3ccc(C)nc3)cc2)c1O | -7.1%
15 | CCOC(=O)CCc1cc(F)c(S(=O)(=O)N2CCN(S(=O)(=O)c3ccc4c(c3)OCCO4)CC2)cc1F | 5.87%
16 | Cc1ccc(NS(=O)(=O)c2cc3c(cc2Cl)NC(=O)CO3)cc1C | 6.91%
17 | FC(F)(F)c1ccccc1-c1nc(NCc2ccc(-c3ccc4c(c3)OCCO4)cc2)c2ccccc2n1 | 7.58%
18 | COc1ccc(OC)c(C2=Nn3c(nnc3-c3ccccc3OC)SC2)c1 | 6.28%
19 | O=C(Nc1ccc(-c2nc3ccccc3[nH]2)cc1)c1ccc(-c2ccccc2)cc1 | 8.32%
20 | COc1ccc(-c2nc3cccc(OC)c3c(=O)n2Cc2ccccc2)cc1COc1ccc(NC(C)=O)cc1 | -10.5%

Row | SMILES | activity change, negative = inhibition
21 | NC(=O)C1CCN(c2nc(-c3ccc(Oc4ccccc4)cc3)cs2)CC1 | -0.992%
22 | COc1cccc(C2c3c(ncn(-c4ccccc4-c4ccccc4)c3=N)Oc3ccc4ccccc4c32)c1 (stereo not given) | 9.35%
23 | CC(=O)Nc1cccc(S(=O)(=O)N2CCN(S(=O)(=O)c3c(F)cccc3F)CC2)c1 | -2.55%
24 | CCOC(=O)C1CCN(C(=O)C(C)(C)NC(=O)Nc2ccc3sccc3c2)CC1 | -9.54%
25 | Cc1ccc(OCCn2c(CCNC(=O)c3ccccn3)nc3ccccc32)cc1 | -7.54%
26 | Oc1cc(NCc2ccccc2)cc2cccnc12 | -24.2%
27 | O=C(Nc1ncc(Cc2ccc(C(F)(F)F)cc2)s1)c1ccco1 | -2.65%
28 | O=[S+]([O-])(c1ccc2c(c1)OCCO2)N1CCN([S+](=O)([O-])c2c(O)cc(F)cc2F)CC1 | 0.118%
29 | O=S(=O)(c1ccc2c(c1)OCCO2)N1CCN(S(=O)(=O)c2ccccc2F)CC1 | -3.67%
30 | O=C1CCc2cc(S(=O)(=O)Nc3ccc4ncccc4c3)ccc2N1 | 3.16%
31 | COc1cccc(CNc2ccc(S(=O)(=O)Nc3cccnc3)cc2)c1O | -4%
32 | O=C(Nc1ccc(-n2ccnc2)c(F)c1)Nc1nnc(-c2ccncc2)s1 | -3.16%
33 | O=C(Nc1cccc2c1cnn2-c1ccc(F)cc1)c1ccccn1 | 4.34%
34 | Cc1cccc(NS(=O)(=O)c2ccc3c(c2)CCC(=O)N3)c1 | -1.52%
35 | COc1ccc(C2c3c(ncn(CCN4CCOCC4)c3=N)Oc3ccc4ccccc4c32)cc1 (stereo not given) | 9.45%
36 | Cc1cc(C)nc(NC(=S)N2CCN(c3nncs3)CC2)c1 | -0.572%
37 | Cc1cc(C)nc(NC(=S)N2CCN(c3cccc(S(C)(=O)=O)c3)CC2)c1 | -3.91%
38 | O=C(NCCCCc1ccccc1)C1CCN(c2nc(-c3ccc(Br)cc3)cs2)CC1 | 3.8%
39 | Fc1cccc(CNc2ncnc3ccc(-c4cccc(Cl)c4)cc23)c1 | -1.5%
40 | Nc1nnc(-c2cccc3ccccc23)o1 | 2.82%

Source: PubChem BioAssay (NCATS)
